Source: PubChem BioAssay AID1347416 (National Center for Advancing Translational Sciences (NCATS), 2020)
Hit rate of the full screen: of about 4,100 compounds, about 1,600 (39%) were called active. Inconclusive results (about 25%) are left out. The call rests on the fitted dose curve; in most records, active means well fitted inhibition curve with a large enough effect; inconclusive means small, poorly fitted or top-dose-only effect; inactive means no such curve, though single readings can be large or run the other way. Some of the results follow.

Assay: qHTS Validation assay for Inhibitors of Plasmodium falciparum Dd2 growth in vitro; further: nearly all actives have a fitted effect of over 70% in size
Settings: P. falciparum Dd2 in RBCs, SYBR Green growth, 72 h; series mostly up to 28.7 µM; activity change, negative = inhibition: at the top concentration
Outline: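 P. falciparum Dd2-infected red blood cells (2.5% hematocrit, 0.3% parasitemia) grown 72 h at 37 °C under 5% O2 with compounds in a titration, 29 uM to 0.5 nM final. Growth read as SYBR Green-1 fluorescence after ~16 h lysis; artesunate 300 nM as positive control.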
On the % scale 0 is the no-effect control and ±100 the full control effect; potency means the concentration at half of the fitted maximal effect.

Row | SMILES | activity change, negative = inhibition | Potency
1 | CCC(=O)C1=C(c2cccc([N+](=O)[O-])c2)N(C(=O)CC)n2c(nnc2C2CCCCC2)S1 | – | 1.88 µM (active)
2 | CC(C)c1ccc(CC(=O)N2CCCc3ncc(C(=O)NCCc4c[nH]c5ccccc45)cc32)cc1 | – | 15 µM (active)
3 | CN(C)c1ccc(C(=O)N[C@H]2CO[C@H]3[C@@H]2OC[C@@H]3n2cc(COc3ccccc3)nn2)cc1 | 48% (inactive) | –
4 | CCOc1ccc(-c2cc3nc(C4CCN(C(=O)OC(C)(C)C)CC4)c(C(=O)Nc4ccc(C(=O)OC)cc4)cn3n2)cc1 | – | 4.73 µM (active)
5 | CN(CC(=O)Nc1cccc(F)c1)C(=O)c1ccc(-c2cccc(C(F)(F)F)c2)o1 | – | 0.668 µM (active)
6 | CCCCCCC(O)(c1ccc(OC)cc1)C(CN1CCOCC1)c1ccccc1 (configuration not stated) | – | 4.22 µM (active)
7 | COc1ccc(-c2cc(=O)oc3c4c(ccc23)OCN(Cc2ccccc2)C4)cc1 | – | 2.99 µM (active)
8 | COCc1nc(C2CC(NC(=O)c3cc(-c4ccsc4)n[nH]3)C2)cc(=O)[nH]1 (configuration not stated) | 27.8% (inactive) | –
9 | CC1(c2ccccc2)N(Cc2cccnc2)C(=O)OC12CCN(Cc1ccccc1)CC2 (configuration not stated) | – | 17.2 µM (active)
10 | COc1cc2c(cc1OC)CN(c1ccc3ccccc3n1)CC2 | -25.5% (inactive) | –
11 | CC(C)(C)c1ccc(C(=O)Nc2ccc(-c3nc4cc(Cl)ccc4o3)cc2)cc1 | 9.61% (inactive) | –
12 | CCCC(C)C(=O)Nc1ncc(S(=O)(=O)c2ccc([N+](=O)[O-])cc2)s1 (configuration not stated) | – | 5.96 µM (active)
13 | COc1ccc(O)c(-c2cc(-c3cccs3)[nH]n2)c1 | 312% (inactive) | –
14 | CS(=O)(=O)c1ccc(-c2cnc([C@@H]3COCCN3Cc3ccccc3)[nH]2)cc1 | -13.7% [at 43.1 µM] (inactive) | –
15 | COc1ccccc1N1CCN(C(c2cc3ccc(C)cc3[nH]c2=O)c2nnnn2C2CCCC2)CC1 (configuration not stated) | – | 7.5 µM (active)
16 | O=C(Nc1ccc(-c2nnc3n2CCCC3)cc1)c1ccccc1F | 29.2% (inactive) | –
17 | CN1c2cc(C(=O)Nc3ccc(F)cc3)ccc2C(=O)N2CCCCC21 (configuration not stated) | -5.09% (inactive) | –
18 | CC(=O)c1c(C)[nH]c(C(=O)COc2ccc3ccc(=O)oc3c2)c1C | -18% (inactive) | –
19 | CC(C)c1cccc(NC(=O)c2ccc(CN3C(=O)NC4(CCOCC4)C3=O)cc2)c1 | -0.362% (inactive) | –
20 | COc1ccc([S+](=O)([O-])N2CCC(N3Cc4cccn4C3=O)CC2)cc1 | 34.9% (inactive) | –
21 | Cc1ccc(S(=O)(=O)N2CCC(C(=O)NC3CC3)CC2)cc1 | -28% (inactive) | –

Row | SMILES | activity change, negative = inhibition | Potency
22 | Cc1nnc2n1CCC(N(C)S(=O)(=O)c1cn(C)cn1)CC2 (configuration not stated) | 10.2% (inactive) | –
23 | CCCNC(=O)N1CCC(N2C(=O)[C@H](OCCOC)[C@@H]2c2ccncc2)CC1 | 4.94% (inactive) | –
24 | O=C(c1cccs1)N1CCC(n2cc(-c3nc(-c4ccccc4)no3)nn2)CC1 | -8.44% (inactive) | –
25 | CCn1ncc(CN2CCCC23CCN(c2cc(C)nc4ccccc24)CC3)c1C | – | 5.31 µM (active)
26 | CCOC(=O)N1CCc2c(sc3c2c(=O)n(-c2ccccc2C(F)(F)F)c(=O)n3Cc2ccccc2C)C1 | – | 13.3 µM (active)
27 | O=C(c1ccco1)N1CC(Oc2cccc(-c3nc(-c4ccccc4)no3)c2)C1 | -21.8% (inactive) | –
28 | CCN1CCN(Cc2c(O)ccc3c(=O)c(Oc4ccccc4C(C)C)c(C(F)(F)F)oc23)CC1 | – | 0.596 µM (active)
29 | CCCC1=[N+](CC)CCn2c(C)ccc21 | -15.7% (inactive) | –
30 | CCN1CCN(c2ccc(Nc3ccnc4ccccc34)cc2)CC1 | – | 1.06 µM (active)
31 | CCCN1CCN(CCCNC(=O)c2ccc3c(c2)sc2nc(-c4ccc(OC)cc4)cn23)CC1 | – | 4.73 µM (active)
32 | CCNC(=S)N/N=C/c1sc(N2CCCCC2)nc1-c1cccs1 | – | 0.668 µM (active)
33 | CC(C)Oc1ccc(C(CCNCc2ccc(O)cc2)c2ccccc2)cc1 (configuration not stated) | – | 0.668 µM (active)
34 | Cn1c(=O)c2ccnn2c2ccc(C(=O)NCCN3CCC(N4CCCCC4)CC3)cc21 | 9.58% (inactive) | –
35 | Cc1ccc(CNCc2cc3c(C(C)(C)C)nn(-c4ccccc4)c3[nH]c2=O)cc1 | – | 0.266 µM (active)
36 | COc1ccc2c(c1OC)C(=O)OC2CC(=O)c1ccc(O)cc1 (configuration not stated) | 14.8% (inactive) | –
37 | CCOc1ccc(CNC(=O)CN2N=C(c3ccccc3)CCC2=O)cc1OC | -2.34% (inactive) | –
38 | CC1CCN(c2ccc(C(=O)NCc3ccco3)cc2[N+](=O)[O-])CC1 | – | 6.68 µM (active)
39 | COc1cccc(C(=O)N2CCC(N3C[C@H](O)C[C@H]3C(=O)N3CC=C(c4ccccc4)CC3)CC2)c1 | – | 9.44 µM (active)
40 | COC(=O)c1ccc(CN2C(=O)[C@@H]3C[C@@H](O)CN3C3(CN(Cc4ccc(F)cc4)C3)C2=O)cc1 | 12.4% (inactive) | –
41 | COc1ccc(C(=O)N2CCC3(CC2)COc2ccccc2CN3)cc1 | – | 10.6 µM (active)
42 | CCn1nc(C)c(-c2cc(C(=O)N3CCc4nc5cc(-c6ccccc6)[nH]n5c(=O)c4C3)no2)c1C | -11.4% (inactive) | –

Row | SMILES | activity change, negative = inhibition | Potency
43 | COc1ccc(-c2cc(-c3cccc(OC)c3OC)cn3cncc23)cc1 | – | 6.85 µM (active)
44 | COC(=O)[C@H](Cc1ccc(OC)cc1)NC(=O)[C@H]1CN(C(=O)Nc2ccccc2)CCN1C(=O)NC(C)C | -23.7% (inactive) | –
45 | COc1ncc(-c2cc(C(=O)NCc3c(C)cc(C)[nH]c3=O)c3c(c2)N(C(C)C)CCO3)cn1 | – | 9.44 µM (active)
46 | COc1cccc(NC(=O)c2sc3nc(C)c(C(=O)Nc4ccc(C)cc4C)c(-c4cccs4)c3c2N)c1 | – | 5.96 µM (active)
47 | CC(=O)NCCc1ncc(C)n1C1CCC1 | -8.89% (inactive) | –
48 | Oc1cc2c(cc1CN1CCN(c3cccc(C(F)(F)F)c3)CC1)CCC2 | – | 0.944 µM (active)
49 | COc1ccc2c(c1)C=C([C@@H]1C[C@H]3CN(c4ccccc4)C(=O)[C@]34CCCN14)CO2 | – | 0.944 µM (active)
50 | Cc1c(C#N)c(N)nc(Cl)c1C#N | -5.23% (inactive) | –
51 | CCN1CCN(Cc2c(O)ccc3c(=O)c(Oc4ccccc4Cl)c(C(F)(F)F)oc23)CC1 | – | 0.596 µM (active)
52 | CCn1c(SCC(=O)NNC(=O)Cc2ccccc2)nnc1-c1ccncc1 | 11.2% (inactive) | –
53 | CC(OC(=O)c1ccc(OCC2CCCO2)cc1)C(=O)N(C)Cc1ccccc1 (configuration not stated) | -9.4% (inactive) | –
54 | CC(C)CCNC(=O)c1cnc2c(c1)N(C(=O)Cc1cn(C)c3ccccc13)CCC2 | -13% [at 43.1 µM] (inactive) | –
55 | O=C(COc1ccccc1)NC1CC(=O)N(c2ccc3c(c2)OCCO3)C1 (configuration not stated) | -5.97% (inactive) | –
56 | Cc1occc1C(=O)N1CCN(C(c2ccccc2)c2ccccc2)CC1 | – | 10.6 µM (active)
57 | CN1CCN(c2ccc(-c3cccc(N)c3)nn2)CC1 | -6.65% (inactive) | –
58 | CC(C)C(=O)Nc1oc(-c2ccccc2)cc1C#N | – | 6.68 µM (active)
59 | Cc1noc(C)c1-c1cc2c(cc(C)n2CCN(C)C)c(Nc2ccn(C)n2)n1 | – | 13.7 µM (active)
60 | CC(C)CN1CCN(C(=O)CCC[C@@H]2[C@H]3CCCN4CCC[C@@H](CN2Cc2cccnc2)[C@@H]34)CC1 | -17% (inactive) | –
61 | OC(c1cc(-c2ccc(C(F)(F)F)cc2)nc(C(F)(F)F)c1)C1CCCCN1 (configuration not stated) | – | 0.15 µM (active)
62 | CCc1c(C)c2ccc3c(c2oc1=O)CN(Cc1ccccc1)CO3 | – | 2.11 µM (active)
